Laboratory results published in PubChem BioAssay AID588522 (NMMLSC, 2011).
Screen size: about 1,700 compounds; about 20 (1%) were called active.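 How the source made its calls: active means inhibition above the screen-wide mean plus twice its standard deviation (cut at about 32% in these data); inactive means the rest.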 For the sample, actives were picked, then their nearest neighbours and some compounds at random.

Each molecule was assayed on Candida albicans drug resistance protein 1 (Cdr1) expressed in S. cerevisiae (assay: inhibitors of Candida albicans Cdr1 efflux pump, confirmation, S. cerevisiae AD/CaCDR1, flow cytometry, cherry pick 1, singleplex (AID 588522)). Details: S. cerevisiae AD/CaCDR1, Nile Red efflux, at 10 µM, active compounds read high.
For `Cc1nc2c(C(=O)NCc3ccc4c(c3)OCO4)c[nH]n2c(=O)c1Cc1ccccc1F`, the inhibition was -0.08% (inactive). In the case of `NNC(=O)COc1ccc(C2SCCS2)cc1`, the inhibition is reported as -0.06% (inactive). `CCOc1ccc(/C=C2\SC(=S)N(NC(=O)c3ccncc3)C2=O)cc1OC` was tested, and the inhibition was -0.06% (inactive). With `CCCCN1C(=O)/C(=C/C=C2/C=Cc3ccccc3N2CC)SC1=S` the inhibition was -0.08% (inactive). In the case of `Cc1ccc(OCc2cc(C(=O)N(C)CCc3ccccc3)no2)cc1C`, the inhibition is reported as -0.15% (inactive). In the case of `CCn1c(/C=C/c2ccc([N+](=O)[O-])o2)nc2ccccc2c1=O`, the inhibition is reported as 0.83% (inactive). For `Cc1ccc(N=C2NC(=O)/C(=C/C=C/c3ccco3)S2)cc1C`, the inhibition was 0.36% (inactive). For `Cc1c(CCOC(=O)CC23CC4CC(CC(C)(C4)C2)C3)sc[n+]1Cc1ccc([N+](=O)[O-])cc1`, the inhibition was 0.01% (inactive). In the case of `CCc1ccc(NC(=O)Cn2ncn3c(cc4ccccc43)c2=O)cc1`, the inhibition is reported as -0.23% (inactive). With `O=C(CSc1nnc(-c2cccnc2)n1Cc1ccco1)c1ccc(Cl)c(Cl)c1` the inhibition was -0.04% (inactive). With `Cc1ccc(Cn2nnc3c(=O)[nH]c(C4CCN(S(=O)(=O)/C=C/c5ccccc5)CC4)nc32)cc1` the inhibition was -0.06% (inactive). For `CC(/C=N/NC(=O)c1cc(-c2ccc3ccccc3c2)n[nH]1)=C\c1ccco1`, the inhibition was -0.15% (inactive). In the case of `COc1ccc(S(=O)(=O)N2CCOC2CNC(=O)C(=O)NCc2ccc(F)cc2)cc1` (stereo unspecified), the inhibition is reported as 0.04% (inactive). In the case of `COc1ccc(C(=O)NC2CCCc3c2cnn3-c2cccc(C)c2C)c(OC)n1` (stereo unspecified), the inhibition is reported as -0.29% (inactive). In the case of `COc1ccc(C(=O)NC2CC(C)(C)Cc3c2cnn3-c2ccccc2)c(OC)c1` (stereo unspecified), the inhibition is reported as -0.08% (inactive). `Cc1nn(C)cc1N1C(=O)c2cccc3c(N)ccc(c23)C1=O` was tested, and the inhibition was -0.53% (inactive). `Cc1ccc(/C=C(\C#N)C(=O)Nc2cccc3ncccc23)o1` was tested, and the inhibition was -0.54% (inactive). For `COc1ccc(-c2sc3ccccc3c2-c2ccc(OCCN3CCOCC3)cc2)cc1`, the inhibition was -0.26% (inactive). In the case of `C/C(N)=C(/C#N)C(=O)COC(=O)c1cc(-c2cccc(Br)c2)nc2ccccc12`, the inhibition is reported as 0.12% (inactive). For `COc1ccc(/C=C(\C#N)c2c[nH]c3ccccc23)cc1`, the inhibition was -0.2% (inactive). With `Cc1ccc(Cn2c(C)nc3c(c2=O)c2nc4ccccc4nc2n3Cc2ccco2)cc1` the inhibition was 0.09% (inactive). `C[n+]1ccc(/C=C/c2c[nH]c3ccccc23)cc1` was tested, and the inhibition was 3.85% (inactive). `O=C(Cc1ccccc1)NCC1OCCc2ccccc21` (stereo unspecified) was tested, and the inhibition was -0.03% (inactive). `O=C(/C=C/c1c(Cl)cccc1Cl)NCc1ccccc1` was tested, and the inhibition was -0.01% (inactive). In the case of `CCOc1ccc(C2/C(=C(/O)c3ccc4c(c3)CC(C)O4)C(=O)C(=O)N2CCCn2ccnc2)cc1` (stereo unspecified), the inhibition is reported as 0.05% (inactive). `COc1ccc2[nH]c3c(C)c4cc[n+](C)cc4c(C)c3c2c1` was tested, and the inhibition was 0.08% (inactive). For `Cc1cc(C)cc(NC(=O)C(OC(=O)c2ccc(O)cc2)c2ccccc2)c1` (stereo unspecified), the inhibition was -0.12% (inactive). In the case of `Cc1cccc(NC(=O)COc2ccccc2C)n1`, the inhibition is reported as -0.06% (inactive). `CCCc1nc(N2CCN(C)CC2)c2sc(=S)n(-c3ccccc3)c2n1` was tested, and the inhibition was 0.07% (inactive). With `O=C(NCc1ccccc1)C(=O)NCC1OCCN1S(=O)(=O)c1ccc(Br)cc1` (stereo unspecified) the inhibition was -0.27% (inactive). With `C=CCC[C@@H](Cc1ccc(F)cc1)C(=O)OC[C@H](Cc1c[nH]c2ccccc12)NC(=O)[C@@H](CC=C)CC(=O)N(CCO)Cc1ccccc1` the inhibition was 0.17% (inactive). For `CN1CCN(S(=O)(=O)c2ccc(NC(=S)NC(=O)C3CC3)cc2)CC1`, the inhibition was -0.08% (inactive). `Cc1cc(C(=O)Nc2ccc(C)c(S(=O)(=O)N3CCOCC3)c2)c2ccccc2n1` was tested, and the inhibition was -0.08% (inactive). With `CCNC(=O)c1c(O)c2cccc3c2n(c1=O)CC3` the inhibition was -0.08% (inactive). In the case of `CCOC(=O)CNC(=O)CSc1nnnn1-c1cc(C)ccc1C`, the inhibition is reported as -0.03% (inactive). For `Cc1csc(NC(=O)c2ccc(-c3ccc(Cl)cc3Cl)o2)n1`, the inhibition was 0.16% (inactive). With `Cc1ccc2[nH]c3c(=O)n(CC(=O)NCCc4ccc(Cl)cc4)ncc3c2c1` the inhibition was 0.27% (inactive). With `CCCCCC(=O)Nc1ccc(C(=O)N/N=C/c2ccc([N+](=O)[O-])cc2)cc1` the inhibition was 0.01% (inactive). For `Cc1nn(C)cc1C(=O)Nc1ccccc1Br`, the inhibition was -0.09% (inactive). `O=S(=O)(c1ccccc1)N1CCc2ccccc21` was tested, and the inhibition was 0.54% (inactive). With `CSCCC(NC(=O)COc1ccccc1)C(=O)OCCOc1ccc(Br)cc1` (stereo unspecified) the inhibition was -0.03% (inactive). For `O=C(CN1C(=O)C2C3CCC(C3)C2C1=O)Oc1ccc2ccccc2c1` (stereo unspecified), the inhibition was -0.01% (inactive). With `CC1CCc2c(sc(NC(=O)c3ccc(Cn4cc(Br)cn4)o3)c2C(N)=O)C1` (stereo unspecified) the inhibition was -0.03% (inactive). With `O=C(Cn1c(COc2ccccc2)nc2ccccc21)Nc1cc(Cl)c(Cl)cc1Cl` the inhibition was 0.09% (inactive). In the case of `CN=C(c1ccccc1)c1c(C)cccc1C`, the inhibition is reported as 0.01% (inactive). `CCCCCCCCCCCCCCCC(=O)OC/C=C(C)/C=C/C=C(C)/C=C/C1=C(C)CCCC1(C)C` was tested, and the inhibition was 0.11% (inactive). In the case of `CC[n+]1cc(C)ccc1/C=C/c1ccc(N(C)C)cc1`, the inhibition is reported as 4.74% (inactive). For `O=C1NC(=O)C2C1C(c1ccc([N+](=O)[O-])cc1)=NN2Cc1ccccc1` (stereo unspecified), the inhibition was 0.24% (inactive). `COc1ccc(C(=O)C2CCCN(Cc3cccn3-c3ccccn3)C2)c(C)c1` (stereo unspecified) was tested, and the inhibition was 0.01% (inactive). With `CCNc1c(NS(=O)(=O)c2ccc(C3CCCCC3)cc2)c(=O)oc2ccccc12` the inhibition was -0.2% (inactive). `O=C(Cc1ccc(Br)cc1)N1CCN(c2ccccn2)CC1` was tested, and the inhibition was -0.06% (inactive). In the case of `CCOc1ccccc1/C=c1\sc2nc(-c3ccco3)nn2c1=O`, the inhibition is reported as 0.21% (inactive). With `CSCCC(NS(=O)(=O)c1ccc(C)cc1)C(=O)N1CCCC1` (stereo unspecified) the inhibition was -0.1% (inactive). For `CC(C)C(=O)N1CCC2(CC1)Oc1ccc(F)cc1C(=O)C21CC(c2ccccc2)=NO1` (stereo unspecified), the inhibition was 0.01% (inactive). `O=C(Nc1ccc(NC(=O)c2cccs2)cc1)c1ccc2ccccc2c1` was tested, and the inhibition was 0.04% (inactive). With `CN(C)S(=O)(=O)c1cc(C(=O)Nc2ccn(C)n2)c(Cl)cc1Cl` the inhibition was -0.51% (inactive). With `COc1ccc(NC(=S)N2CCc3cc(OC)c(OC)cc3C2)cc1` the inhibition was 0.16% (inactive). In the case of `CCOc1ccc2nc(Cl)c(C3CC(c4ccccc4)=NN3C(=O)c3cccs3)cc2c1` (stereo unspecified), the inhibition is reported as 0.11% (inactive). With `COc1cccc(-c2sc3ccc(OC)cc3c2-c2ccc(OCCN3CCCCC3)cc2)c1` the inhibition was 45.4% (active). `Cc1cc(/C=N/NC(=O)CC2(C)OCCO2)c(C)n1-c1ccc(Cl)c(Cl)c1` was tested, and the inhibition was 0.13% (inactive). For `COc1ccc(C(=O)NC(=S)Nc2ccc(N3CCCC3)cc2)cc1OC`, the inhibition was -0.15% (inactive). `COc1ccccc1CSc1ncc(-c2ccc([N+](=O)[O-])cc2)[nH]1` was tested, and the inhibition was -0.02% (inactive). In the case of `CCCc1nnc(SCC(=O)Nc2ccc(C(=O)OCC)cc2)o1`, the inhibition is reported as 0.53% (inactive). With `CC12CCC(C(=O)N(c3cccc(Cl)c3)C1=O)C2(C)C` (stereo unspecified) the inhibition was 0.11% (inactive). For `COc1ccc2sc(-c3ccccc3OC)c(-c3ccc(OCCN4CCCC4)cc3)c2c1`, the inhibition was 4.57% (inactive). `Cc1ccc2c(c1)NC(=O)[C@@]1(C)[C@@H](c3ccccc3)[C@H]3COc4ccc(Cl)cc4[C@@H]3N1C2=O` was tested, and the inhibition was 0.07% (inactive). `CC(/C=C/c1ccccc1)=N\NC(=O)C1CC1(C)c1ccccc1` (stereo unspecified) was tested, and the inhibition was -0.03% (inactive). With `O=C(CNC(=O)c1ccc(-c2ccccc2)cc1)OCc1ccc(Cl)cc1` the inhibition was 0.15% (inactive). For `O=C(OCc1ccc(-c2ccccc2)cc1)c1cccc(O)c1`, the inhibition was 0.08% (inactive). With `O=C(CCCCCn1c(=O)[nH]c2ccccc2c1=O)NCCc1c[nH]c2ccccc12` the inhibition was -0.02% (inactive). `COc1cccc(NC(=O)CN(C)C(=O)/C=C/c2cc(OC)ccc2OC)c1` was tested, and the inhibition was -0.15% (inactive). In the case of `Cc1oc2cc3oc(=O)ccc3cc2c1C`, the inhibition is reported as -0.1% (inactive). `CCCCOc1ccc(C(=O)NCC(=O)OCC(=O)c2c(N)n(C)c(=O)n(C)c2=O)cc1` was tested, and the inhibition was 106% (active). In the case of `COc1ccccc1NC(=O)C1CCCN1S(=O)(=O)c1ccc(Cl)cc1` (stereo unspecified), the inhibition is reported as -0.03% (inactive). With `CCOC(=O)c1c(NC(=S)NC(=O)c2ccco2)sc2c1CCCC2` the inhibition was -0.31% (inactive). With `COc1ccccc1/C=C/C=N/n1c(-c2ccc(Cl)cc2Cl)n[nH]c1=S` the inhibition was 0.09% (inactive).
